ELG1 genotoxic – genotoxicity induction in ELG1-luciferase HEK293T cells | HEK293T ELG1-luciferase reporter, luminescence, 16 h | Potency, µM (series often up to 46 µM), for inactives: at the top dose activity change, positive = activation, usual class: activators | hit rate 1.3% among 330,000; also: % of control where 0% means no effect; nearly all actives have a fitted effect of over 60% in size
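Screening used a luciferase reporter fused to human ELG1 in HEK293T cells. Luminescence was read on a CCD plate imager after 16 hr exposure and 30 min ONE-Glo incubation.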
SMN2 splice up – SMN2 splice variant enhancement; HEK293 SMN2-luciferase splicing reporter, luminescence, 30-36 h; Potency, µM (highest dose often 46.1 µM), for inactives: at the highest dose activity change, positive = activation, actives largely listed as activators; hit rate 2.8% among 210,000; AID 1458; also: % of control where 0% means no effect; nearly all actives have a fitted effect of over 55% in size
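HEK293 cells carry an SMN2 […]–luciferase reporter in which exon 7 inclusion puts luciferase in frame. Cells were plated 10-12 h before compound addition, then incubated 30-36 h at 37C. ONE-Glo luminescence was read; sodium butyrate at 4.5 mM final served as control.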
NPC1 promoter act – NPC1 promoter activation. Huh7 NPC1 promoter luciferase reporter, 24 h. Potency, µM (titrated, usually from 9.22 µM), for inactives: at the highest dose activation, most hits filed as activators. hit rate 2.4% among 320,000; also: % of control where 0% means no effect; nearly all actives have a fitted effect of over 60% in size
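Quantitative HTS used a cell-based reporter: Huh7 cells stably bearing the NPC1 promoter upstream of luciferase were treated with compounds for 24 h, and promoter activation was read as luminescence.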
FLuc counter – inhibits or activates purified firefly luciferase, miR-21 counter-screen; P08659; purified FLuc, Km substrates, luminescence inhibition; Potency, µM (series often up to 57.5 µM), without a hit: at the top dose activity change, negative = inhibition, hits mostly inhibitors; hit rate 6.9% among 360,000; AID 588342;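 also: plate controls were vehicle for no effect and reference inhibitor for full effect; nearly all actives have a fitted effect of over 55% in size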
Target sequence (P08659 whole entry, looked up): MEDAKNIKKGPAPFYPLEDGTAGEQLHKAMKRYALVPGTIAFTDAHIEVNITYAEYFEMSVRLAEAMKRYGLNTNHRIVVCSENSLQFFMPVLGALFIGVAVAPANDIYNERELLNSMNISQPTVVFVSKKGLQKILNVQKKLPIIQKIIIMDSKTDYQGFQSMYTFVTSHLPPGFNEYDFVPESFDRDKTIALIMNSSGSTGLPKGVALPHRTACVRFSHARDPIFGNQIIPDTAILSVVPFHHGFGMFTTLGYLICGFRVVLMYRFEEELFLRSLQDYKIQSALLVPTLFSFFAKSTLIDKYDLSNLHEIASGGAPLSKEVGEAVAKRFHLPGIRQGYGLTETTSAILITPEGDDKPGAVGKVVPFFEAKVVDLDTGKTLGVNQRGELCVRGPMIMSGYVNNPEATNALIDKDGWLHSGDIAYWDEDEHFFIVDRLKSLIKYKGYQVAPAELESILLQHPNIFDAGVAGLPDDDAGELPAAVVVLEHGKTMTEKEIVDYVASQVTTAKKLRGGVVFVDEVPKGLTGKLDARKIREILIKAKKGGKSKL
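Purified P. pyralis luciferase (10nM final) with 10uM D-luciferin and 10uM ATP (Km levels) in 50mM Tris acetate pH 7.5, 10mM Mg acetate, 0.01% Tween-20, 0.05% BSA; qHTS 6-point titration, ~60 µM downward; luminescence read.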
Rab9 promoter act – Rab9 promoter activation | Huh7 Rab9 promoter-luciferase reporter, luminescence, 24 h | Potency, µM (titrated, usually from 9.22 µM), without a hit: top-dose activation, negative = inhibition, hits mostly activators | hit rate 2.8% among 320,000; also: % of control where 0% means no effect; nearly all actives have a fitted effect of over 60% in size
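Huh7 cells stably carrying Rab9 promoter–luciferase reporter, plated 1500 cells/well, compound added after 2 h and incubated 24 h at 37 °C; luciferase luminescence then read after 10 min with detection reagent.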
ELG1 repair inh – inhibitors of ELG1-dependent DNA repair in HEK293T cells; HEK293T ELG1-luciferase reporter, luminescence, 16 h; DNA damage induced by 5-fluorouridine; Potency, µM (highest dose often 46.1 µM), for inactives: at the highest dose activity change, negative = inhibition, most hits filed as inhibitors; hit rate 2.3% among 330,000; also: % is scaled to controls: 0 for no effect and ±100 for the full control effect; nearly all actives have a fitted effect of over 55% in size
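Quantitative HTS, concentration-response format. 2,000 cells/well co-treated with 5-fluorouridine and compound, 16 hr in 5% CO2 at 37 °C; ONE-Glo luminescence read after 30 min.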
ELG1 FLuc counter – luciferase inhibition in cell-free luciferin readout for ELG1 hits; hit rate 3% among 350; Potency, µM (titrated, usually from 46.1 µM), without a hit: at the top dose activity change, negative = inhibition, actives largely listed as inhibitors; AID 624247; cell-free firefly luciferase luminescence counter-screen, ViewLux; shares compounds with ELG1 repair inh; also: % is scaled to controls: 0 for no effect and ±100 for the full control effect
ELG1-Luc inh – inhibits ELG1-dependent DNA repair in HEK293T cells, confirmed. Potency, µM (series often up to 46.1 µM), for the others: top-dose activity change, negative = inhibition, actives largely listed as inhibitors. HEK293T ELG1-luciferase levels, luminescence; cells co-treated with 5-fluorouridine. shares compounds with ELG1 repair inh. hit rate 68% among 670; also: % is scaled to controls: 0 for no effect and ±100 for the full control effect; nearly all actives have a fitted effect of over 55% in size
ELG1 MMS Luc – confirmation of human ELG1 repair inhibitors, MMS stimulated; shares compounds with ELG1 repair inh; HEK293T luciferase-tagged ELG1 level, MMS stimulated; Potency, µM (titrated, usually from 46.1 µM), for inactives: at the top dose activity change, negative = inhibition, hits mostly inhibitors; hit rate 53% among 670; also: % is scaled to controls: 0 for no effect and ±100 for the full control effect; nearly all actives have a fitted effect of over 60% in size
ELG1 5-FU – confirmation of ELG1 repair inhibitors: viability with 5FU | shares compounds with ELG1 repair inh | cell viability with 5-FU, ELG1-dependent repair | Potency, µM (highest dose often 46.1 µM), for inactives: top-dose activity change, negative = viability loss, actives largely listed as cytotoxic | 670 tested, under 10 active;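 also: ELG1-luc HEK293T cells cotreated with 5-fluorouridine at 10 µM final; viability measured 16 h after compound addition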
ELG1 MMS cell – confirmation of ELG1 repair inhibitors: viability with MMS; shares compounds with ELG1 repair inh; Cell viability with MMS, ELG1-dependent DNA repair; Potency, µM (titrated, usually from 46.1 µM), without a hit: at the top dose activity change, negative = viability loss, hits mostly cytotoxic; hit rate 33% among 670; AID 624251;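 also: ELG1-luc HEK293T cells co-treated with 10 µM MMS; viability read 16 h after compound addition; % is scaled to controls: 0 for no effect and ±100 for the full control effect; nearly all actives have a fitted effect of over 60% in size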
Cell viab unstim – affects unstimulated cell viability, ELG1 hit counter-screen; cell viability counter-screen, unstimulated, luminescence; Potency, µM (series often up to 45.9 µM), for the others: at the top dose activity change, negative = loss of viability, hits mostly cytotoxic; AID 624252; hit rate 8% among 900; shares compounds with ELG1 repair inh;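 also: compound exposure lasted 16 hours before reading; % is scaled to controls: 0 for no effect and ±100 for the full control effect; nearly all actives have a fitted effect of over 55% in size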
FLuc enzyme – firefly luciferase inhibition counter-screen; shares compounds with ELG1 repair inh; purified firefly luciferase, luminescence counter-screen; Potency, µM (highest dose often 57.5 µM), for inactives: at the highest dose activity, negative = inhibition, actives largely listed as inhibitors; hit rate 10% among 350; AID 624253; also: % is scaled to controls: 0 for no effect and ±100 for the full control effect
* marks the source's active call; other numbers are inactive results. In the library only some 9.2% were active in any assay of this set; here they are far more common. Calls follow the shape of the dose curve; as a rule, active = well fitted curve in the direction sought with a large enough effect; inconclusive = small, poorly fitted or top-dose-only effect, or another doubt; inactive = no such curve, though single readings can be large; an effect the other way counts as inactive or inconclusive. Potency is read from the fitted curve at half-maximal effect.

`CC(C)Nc1ncnc2ccc(Br)cc12` gave ELG1 genotoxic -12.2%, SMN2 splice up -87.2%, NPC1 promoter act -6.0%, FLuc counter 2.8%, Rab9 promoter act -7.4%, ELG1 repair inh 2.31µM*, ELG1-Luc inh 3.53µM*, ELG1 MMS Luc 7.91µM*, ELG1 5-FU -5.1%, ELG1 MMS cell 9.96µM* and Cell viab unstim inconclusive.
For CCN(CC)S(=O)(=O)c1ccc(N2CCOCC2)c(NC(=O)c2cc(-c3ccccn3)nc3ccccc23)c1 the results were ELG1 genotoxic -12.1%, SMN2 splice up -37.9%, NPC1 promoter act -2.8%, FLuc counter -4.0%, Rab9 promoter act 1.2%, ELG1 repair inh 1.83µM*, ELG1-Luc inh 4.45µM*, ELG1 MMS Luc 4.99µM*, ELG1 5-FU -8.9%, ELG1 MMS cell 9.96µM* and Cell viab unstim inconclusive.
`O=C(O)c1cccc(S(=O)(=O)Nc2ccc(OCc3ccccc3)cc2)c1` gave ELG1 genotoxic -3.7%, NPC1 promoter act 1.4%, FLuc counter -8.0%, Rab9 promoter act -2.8% and ELG1 repair inh 3.4%.
For COc1ccc(-c2cc(-c3ccc(C)cc3)nc(SCc3nnc(-c4ccccc4)o3)c2C#N)cc1OC the results were ELG1 genotoxic 5.9%, SMN2 splice up -48.1%, NPC1 promoter act -3.1%, FLuc counter -2.0%, Rab9 promoter act -3.8%, ELG1 repair inh 2.91µM*, ELG1 FLuc counter -1.0%, ELG1-Luc inh 3.15µM*, ELG1 MMS Luc -11.7%, ELG1 5-FU inconclusive, ELG1 MMS cell 13.0%, Cell viab unstim -2.7% and FLuc enzyme 0.4%.
COc1ccc(NC(=O)C(Cc2ccccc2)NS(=O)(=O)c2ccc3c(c2)CCC(=O)N3)c(OC)c1 (stereo not given) was read as SMN2 splice up -5.9% and FLuc counter -3.0%.
For CC(C)CNC(=O)c1ccccc1NC(=O)c1ccccc1N(C)S(=O)(=O)c1ccccc1 the results were ELG1 genotoxic -0.1%, SMN2 splice up -1.2%, NPC1 promoter act 1.4%, FLuc counter 3.1%, Rab9 promoter act -2.1% and ELG1 repair inh inconclusive.

Screening results deposited in PubChem BioAssay by National Center for Advancing Translational Sciences (NCATS).
